Measured values taken from PubChem BioAssay AID1159580 (chemical genetic matrix, 2015).
The campaign covered roughly 5,500 compounds. About 2,000 (36%) were called active. About 18% were inconclusive and are not listed. Rule as the data show it: active = normalized growth mostly below about 0.91 (no sharp cut-off); inconclusive = no clear call, values can overlap the other calls; inactive = mostly above about 0.92. The list shows a part of the results.

Experiment: chemical genetic growth profiling, strain panel (AID 1159580);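 also: tested at 20 µM; growth read once vehicle control cultures reached saturation at 30 °C; 1 = growth at the plate median or of vehicle wells; lower values mean less growth of the strain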
Conditions: S. cerevisiae deletion strains, growth OD
[1] = locus YAL021C, strain ccr4, active compounds read low
[2] = locus YAL026C, strain drs2, active compounds read low
[3] = locus YAL030W, strain snc1, active compounds read low
[4] = locus YBL061C, strain skt5, active compounds read low
[5] = locus YBR009C, strain hhf1, active compounds read low
[6] = locus YBR023C, strain chs3, active compounds read low
[7] = locus YBR171W, strain sec66, active compounds read low
[8] = locus YBR231C, strain swc5, active compounds read low
[9] = locus YBR279W, strain paf1, active compounds read low
[10] = locus YCL011C, strain gbp2, active compounds read low
[11] = locus YCL016C, strain dcc1, active compounds read low
[12] = locus YCL069W, strain vba3, active compounds read low
[13] = locus YCR088W, strain abp1, active compounds read low
[14] = locus YDL005C, strain med2, active compounds read low
[15] = locus YDL040C, strain nat1, active compounds read low
[16] = locus YDR001C, strain nth1, active compounds read low
[17] = locus YDR069C, strain doa4, active compounds read low
[18] = locus YDR137W, strain rgp1, active compounds read low
[19] = locus YDR159W, strain sac3, active compounds read low
[20] = locus YDR297W, strain sur2, active compounds read low
[21] = locus YDR334W, strain swr1, active compounds read low
[22] = locus YDR335W, strain msn5, active compounds read low
[23] = locus YDR392W, strain spt3, active compounds read low
[24] = locus YEL003W, strain gim4, active compounds read low
[25] = locus YEL037C, strain rad23, active compounds read low
[26] = locus YEL061C, strain CIN8 (second series), active compounds read low
[27] = locus YER015W, strain faa2, active compounds read low
[28] = locus YER016W, strain bim1, active compounds read low
[29] = locus YER111C, strain swi4, active compounds read low
[30] = locus YER155C, strain BEM2 (second series), active compounds read low
[31] = locus YFR010W, strain ubp6, active compounds read low
[32] = locus YGL167C, strain pmr1, active compounds read low
[33] = locus YGL173C, strain kem1, active compounds read low
[34] = locus YGL227W, strain vid30, active compounds read low
[35] = locus YGL240W, strain doc1, active compounds read low
[36] = locus YGL253W, strain hxk2, active compounds read low
[37] = locus YHR013C, strain ard1, active compounds read low
[38] = locus YHR027C, strain rpn1, active compounds read low
[39] = locus YHR030C, strain SLT2, active compounds read low
[40] = locus YHR079C, strain IRE1, active compounds read low
[41] = locus YHR142W, strain chs7, active compounds read low
[42] = locus YJL092W, strain hpr5, active compounds read low
[43] = locus YJL095W, strain BCK1 (second series), active compounds read low
[44] = locus YJL095W, strain BCK1, active compounds read low
[45] = locus YJL115W, strain asf1, active compounds read low
[46] = locus YJL129C, strain trk1, active compounds read low
[47] = locus YJL154C, strain vps35, active compounds read low
[48] = locus YJL164C, strain tpk1, active compounds read low
[49] = locus YJL166W, strain qcr8, active compounds read low
[50] = locus YJR066W, strain TOR1, active compounds read low
[51] = locus YKL160W, strain elf1, active compounds read low
[52] = locus YKR026C, strain gcn3, active compounds read low
[53] = locus YKR091W, strain srl3, active compounds read low
[54] = locus YLL001W, strain dnm1, active compounds read low
[55] = locus YLL026W, active compounds read low
[56] = locus YLL041C, strain sdh2, active compounds read low
[57] = locus YLR027C, strain aat2, active compounds read low
[58] = locus YLR113W, strain HOG1, active compounds read low
[59] = locus YLR221C, strain rsa3, active compounds read low
[60] = locus YLR258W, strain gsy2, active compounds read low
[61] = locus YLR262C, strain YPT6 (second series), active compounds read low
[62] = locus YLR320W, strain mms22, active compounds read low
[63] = locus YLR342W, strain FKS1, active compounds read low
[64] = locus YLR357W, strain rsc2, active compounds read low
[65] = locus YLR370C, strain arc18, active compounds read low
[66] = locus YLR384C, strain iki3, active compounds read low
[67] = locus YML120C, strain ndi1, active compounds read low
[68] = locus YMR058W, strain fet3, active compounds read low
[69] = locus YMR125W, strain sto1, active compounds read low
[70] = locus YMR129W, active compounds read low
[71] = locus YMR205C, strain PFK2, active compounds read low
[72] = locus YMR231W, strain pep5, active compounds read low
[73] = locus YNL071W, strain lat1, active compounds read low
[74] = locus YNL183C, strain NPR1, active compounds read low
[75] = locus YNL209W, strain ssb2, active compounds read low
[76] = locus YNL248C, strain rpa49, active compounds read low
[77] = locus YNL322C, strain KRE1 (second series), active compounds read low
[78] = locus YNR049C, strain mso1, active compounds read low
[79] = locus YOR001W, strain rrp6, active compounds read low
[80] = locus YOR070C, strain gyp1, active compounds read low
[81] = locus YOR080W, strain dia2, active compounds read low
[82] = locus YOR083W, strain WHI5, active compounds read low
[83] = locus YOR106W, strain vam3, active compounds read low
[84] = locus YOR231W, strain MKK1, active compounds read low
[85] = locus YOR265W, strain rbl2, active compounds read low
[86] = locus YOR270C, strain vph1, active compounds read low
[87] = locus YOR290C, strain snf2, active compounds read low
[88] = locus YPL051W, strain arl3, active compounds read low
[89] = locus YPL078C, strain atp4, active compounds read low
[90] = locus YPL106C, strain sse1, active compounds read low
[91] = locus YPL240C, strain hsp82, active compounds read low
[92] = locus YPL256C, strain CLN2, active compounds read low

Measured: normalized growth

CNS(=O)(=O)Cc1ccc2[nH]cc(CCN(C)C)c2c1
inactive: [1] 0.999 | [2] 1.02 | [3] 1.02 | [4] 1.03 | [5] 1.03 | [6] 1.03 | [7] 1.04 | [8] 1.03 | [9] 1.02 | [10] 1.02 | [11] 1.02 | [12] 1.03 | [13] 1.03 | [14] 1.04 | [15] 1.02 | [16] 1.04 | [17] 1.02 | [18] 1.04 | [19] 1.03 | locus YDR195W, strain ref2 1 | [20] 1.02 | [21] 1.02 | [22] 1.02 | [23] 1.01 | [24] 1.02 | [25] 1.03 | [26] 1.03 | [27] 1.02 | [28] 1.02 | [29] 1.02 | [30] 1 | [31] 1.03 | [32] 1.03 | [33] 1.05 | [34] 1.03 | [35] 1.02 | [36] 1.02 | [37] 1.07 | [38] 1.04 | [39] 1.07 | [40] 1.05 | [41] 1.04 | [42] 1.03 | [43] 1.02 | [44] 1.01 | [45] 1.03 | [46] 1.07 | [47] 1.03 | [48] 1.02 | [49] 1.02 | locus YJL187C, strain SWE1, active compounds read low 1.03 | [50] 0.977 | [51] 1.02 | [52] 1.03 | [53] 1.01 | [54] 1.02 | [55] 1.01 | [56] 1.02 | [57] 1.01 | [58] 0.935 | [59] 1.02 | [60] 1.03 | [61] 1.04 | [62] 1.04 | [63] 1.02 | [64] 1.02 | [65] 1.01 | [66] 1.03 | [67] 1.02 | [68] 1.04 | [69] 1.02 | [70] 1.01 | [71] 1.05 | [72] 1.03 | [73] 1.03 | [74] 0.97 | [75] 1.02 | [76] 1.06 | [77] 1.02 | [78] 1.02 | [79] 1.03 | [80] 1.03 | [81] 1.03 | [82] 1.01 | [83] 1.05 | [84] 1.03 | [85] 1.01 | [86] 1.1 | [87] 1.02 | [88] 1.02 | [89] 1.02 | [90] 1.03 | [91] 1.02 | [92] 1.06

CN(C)CCc1c[nH]c2ccc(C[C@H]3COC(=O)N3)cc12
inactive: [1] 1.02 | [2] 1.01 | [3] 1.01 | [4] 1.01 | [5] 1.01 | [6] 1.01 | [7] 1.02 | [8] 0.993 | [9] 1.01 | [10] 1.01 | [11] 1 | locus YCL061C, strain MRC1, active compounds read low 1.01 | [12] 1.01 | [13] 1.01 | [14] 1.01 | [15] 1.01 | [16] 1.01 | [17] 1.02 | [18] 0.993 | [19] 1.04 | locus YDR195W, strain ref2 0.978 | [20] 1.01 | [21] 1.02 | [22] 1.01 | [23] 1.03 | [24] 1 | [25] 1.01 | [26] 1.01 | [27] 1.01 | [28] 1.01 | [29] 1.02 | [30] 1.06 | [31] 1.02 | [32] 1.01 | [33] 1 | [34] 1.01 | [35] 1.01 | [36] 0.998 | [37] 1 | [38] 1.01 | [39] 1.02 | [40] 0.986 | [41] 0.992 | [42] 1.01 | [43] 1.01 | [44] 1 | [45] 1.01 | [46] 0.988 | [47] 1.01 | [48] 1.02 | [49] 1.01 | [50] 0.966 | [51] 1 | [52] 0.992 | [53] 0.997 | [54] 1.01 | [55] 1.01 | [56] 1.01 | [57] 1.01 | [58] 0.972 | [59] 1.02 | [60] 1.01 | [61] 1.01 | [62] 1.01 | [63] 1.01 | [64] 0.973 | [65] 1.01 | [66] 1 | [67] 1.02 | [68] 1.01 | [69] 1.01 | [70] 1.01 | [71] 0.998 | [72] 1 | [73] 1.01 | [74] 0.978 | [75] 1.01 | [76] 1 | [77] 1.01 | [78] 1.01 | [79] 0.998 | [80] 1.01 | [81] 1 | [82] 1 | [83] 1 | [84] 0.999 | [85] 1.01 | [86] 0.991 | [87] 1.01 | [88] 1.01 | [89] 1 | [90] 1.04 | [91] 1.01 | [92] 1.02
